This is an account of results in paper PMC6212790, “How bacterial xenogeneic silencer rok distinguishes foreign from self DNA in its resident genome”.

Whole data set: some 33,000 sequences, median “e-score” near -0.038, cut for the highest 2% near 0.33. The list comes from a sample in which the highest values are over-represented; it also holds similar and randomly drawn sequences.

The assay concerns the target T1, GST-Rok-C97-191 (Bacillus subtilis subsp. subtilis str. …, UniProt O34857 97-191).
T1 sequence: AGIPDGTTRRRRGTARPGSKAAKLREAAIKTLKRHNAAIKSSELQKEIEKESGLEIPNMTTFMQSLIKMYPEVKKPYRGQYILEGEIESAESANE
Briefly: protein binding microarray; Rok is a gene silencer of Bacillus subtilis; high values mean tight binding. The conditions noted are these: protein: recombinant; tags: GST (pTH5325, pDEST15-Magic modified); dsDNA, one strand shown. The gist of the method: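 Each has a 25-mer constant primer and a 35-mer variable part from a de Bruijn sequence of order 10, covering every non-palindromic 8-mer at least 32 times (palindromic 16). Preference for each 8-mer is given as a rank-based, unitless enrichment score (E-score). Its range runs from 0.5 (most favored) to −0.5 (most disfavored).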
In the case of AGTATCTA, the binding signal came to 0.351 E-score. The result for TTAACTAA reads 0.235 E-score. As to AGTGGAAT, the binding signal worked out at -0.0459 E-score. In the case of CGACTGAA, the binding signal worked out at -0.021 E-score. Regarding CCCACCTA, the binding signal was -0.0708 E-score.

For ATGGTAGC, the binding signal was found to be 0.35 E-score. The result for ATTATATC reads 0.384 E-score; that for CCGAAAAC, 0.168 E-score. The result for CTCTTTCC reads -0.0674 E-score; that for CCACAATA, 0.2 E-score; that for GCCGCAAC, -0.128 E-score. Turning to AAAGTAGG, the binding signal was found to be 0.262 E-score. For CATAGACA, the binding signal worked out at -0.0183 E-score. Regarding TGTACAAA, the binding signal was found to be 0.355 E-score. GCCCTGTA: the binding signal came out at -0.192 E-score.

For AGCAATGA, the binding signal came out at -0.189 E-score. The result for CTCTCGCA reads -0.118 E-score; that for CAAGGATG, -0.044 E-score.

With CAGTATGC, the binding signal is -0.144 E-score. As for ACACTACG, the binding signal was -0.0248 E-score. The result for GCTAGAAA reads 0.314 E-score; that for AACTACTT, 0.392 E-score. On to CATTGTGA, for which the binding signal stood at -0.101 E-score. TACGTTCA: the binding signal was 0.085 E-score.

Turning to ACGTCGAT, the binding signal stood at 0.108 E-score. Take ACTAGAAC: the binding signal came to 0.255 E-score. Next, GCAAATAA: 0.158 E-score; GCGAGTTA: 0.0475 E-score; GAAGTACA: 0.237 E-score. As to ATATATGA, the binding signal amounted to 0.329 E-score.

As for GATAGTTA, the binding signal is 0.373 E-score.

Regarding ACTTTCTA, the binding signal was 0.386 E-score. In the case of CGTAGTAA, the binding signal was found to be 0.205 E-score. The result for ACTAGATC reads 0.335 E-score; that for ATAAATAG, 0.252 E-score; that for CAGTGGGA, -0.131 E-score. For AATTTACT, the binding signal turned out to be 0.416 E-score. Take AATAGATT: the binding signal amounted to 0.352 E-score.

As to ACGGTAGA, the binding signal was 0.318 E-score. For the sequence AATATATT, the binding signal came to 0.417 E-score.

For the sequence GTCATCAA, the binding signal came to -0.132 E-score. In the case of AACTAGTT, the binding signal was 0.439 E-score.

As to AACACCCA, the binding signal was -0.114 E-score. With CCAACTGA, the binding signal was found to be -0.0233 E-score. ACCTCCCG: the binding signal was -0.064 E-score. Next, CTCTCTAC: 0.064 E-score; ATACTAAT: 0.321 E-score.

As to CGCACTGC, the binding signal is 0.0347 E-score. Next, ACTCCAAA: -0.0283 E-score; CAGCTAAA: 0.0943 E-score.

On to AATAAAAT, for which the binding signal came to 0.33 E-score. As for ATAGAATG, the binding signal was 0.165 E-score.

Regarding CACGGGCA, the binding signal was found to be -0.13 E-score.

For the sequence GCAACTAC, the binding signal amounted to 0.239 E-score. With TAAGCATA, the binding signal was 0.00925 E-score. The result for CCTAATTC reads 0.115 E-score.

Turning to AATCGTCG, the binding signal amounted to -0.0319 E-score. On to ATATAGGG, for which the binding signal came out at -0.00212 E-score. Next, CGTAGAAC: 0.207 E-score; CTGCGCCC: -0.144 E-score.

Take TAACCGTA: the binding signal was 0.169 E-score. For the sequence CGCGGTAG, the binding signal was found to be 0.00539 E-score. As to GGCGACTA, the binding signal was -0.103 E-score. Next, AACGGACC: -0.186 E-score; CGTCCACC: -0.198 E-score. The result for GGTAGTGA reads 0.144 E-score; that for CGAAGTCC, -0.0993 E-score; that for GTACTACA, 0.296 E-score. Next, GTATATCA: 0.216 E-score; AACTAGAA: 0.363 E-score; CCTACTAA: 0.101 E-score. Turning to ACAACCGG, the binding signal turned out to be -0.0576 E-score. Next, CCTAGGTA: 0.144 E-score. The result for CTAGAAAA reads 0.312 E-score; that for AATACATA, 0.308 E-score.

As to AAGCTACT, the binding signal is 0.195 E-score. As to AACTACAC, the binding signal worked out at 0.33 E-score.

Consider GTCTATCA, for which the binding signal is -0.0797 E-score.

Turning to TACTTACA, the binding signal was 0.31 E-score. Next, ACCAGGAC: -0.0513 E-score; CGAATTAG: 0.279 E-score. The result for GTCAGGAC reads -0.147 E-score. For CTAACTAG, the binding signal worked out at 0.268 E-score. The result for ATATATCA reads 0.396 E-score; that for TAGTAGAA, 0.433 E-score.

With GAAATACC, the binding signal was found to be 0.289 E-score.

As for GAATTCTC, the binding signal came out at 0.0595 E-score. In the case of TATTTACA, the binding signal amounted to 0.235 E-score. The result for CATTAACC reads -0.0128 E-score. In the case of AAGGCAGC, the binding signal was 0.0072 E-score.

In the case of ATAGATTA, the binding signal came out at 0.331 E-score. With GATTACCA, the binding signal is 0.14 E-score. The result for ACAGATTA reads 0.0434 E-score; that for AGGTAATG, 0.113 E-score. The result for CAAGTTGA reads -0.0731 E-score.

For AGATGTAA, the binding signal is 0.191 E-score. As for CGCCAGCG, the binding signal amounted to -0.123 E-score. Take AAAGCCAT: the binding signal was -0.088 E-score.

Regarding CGTAATTA, the binding signal came to 0.318 E-score. Take TATAAAAA: the binding signal was 0.244 E-score. The result for AACTAACA reads 0.126 E-score. On to CATATCGA, for which the binding signal worked out at 0.0885 E-score. The result for ACGCATTA reads 0.134 E-score. On to AACCTATA, for which the binding signal came out at 0.183 E-score.

For the sequence CGGCTAAC, the binding signal came out at 0.00729 E-score.

For the sequence AGGAAGGA, the binding signal is -0.123 E-score.

Turning to ATCTAGTC, the binding signal amounted to 0.287 E-score. The result for GCTAGCTA reads 0.119 E-score; that for TAACAGTA, 0.342 E-score; that for CGTAAATA, 0.254 E-score. The result for CCTGACCA reads -0.111 E-score; that for GGTCTGCA, -0.0588 E-score. Take CACTACTC: the binding signal is -0.0277 E-score. As to TAGTCACA, the binding signal stood at 0.123 E-score.

For ATGTGCCA, the binding signal is -0.163 E-score. The result for AGTTTCTC reads 0.244 E-score.

As for ATGGTAAA, the binding signal is 0.23 E-score. The result for AAAAGATA reads 0.137 E-score; that for GACTAGAA, 0.206 E-score.

CAAATCTG: the binding signal came to -0.15 E-score.

Consider AAACTAGC, for which the binding signal was 0.337 E-score.

Take ATTATTAC: the binding signal amounted to 0.387 E-score. Take AACATCAT: the binding signal was 0.00751 E-score. The result for CACTACAC reads 0.0572 E-score; that for TAACTATA, 0.347 E-score; that for CTACTGAA, 0.098 E-score.

For AAGGTAGA, the binding signal was 0.246 E-score. Next, TGGTCTAA: 0.0359 E-score. Next, CATCAGAC: -0.171 E-score; ACCGCCGA: -0.0492 E-score; TATATTGA: 0.288 E-score. Next, GTCGAGGA: -0.0836 E-score; ATTTTTAC: 0.328 E-score. As for CTAGATAC, the binding signal amounted to 0.204 E-score. Next, ACAAAGTA: 0.275 E-score; AAGTAACA: 0.177 E-score; CATATTTA: 0.282 E-score. Next, CGATAGAG: -0.176 E-score; ATACAAAC: 0.371 E-score; AAGATATA: 0.347 E-score. Next, CTAGTTTC: 0.422 E-score; ATAATTCG: 0.213 E-score; GTTGAATA: 0.173 E-score.

TAACGTTA: the binding signal stood at 0.339 E-score. Next, CGCCTACG: -0.0439 E-score; ATATACCA: 0.344 E-score; AGTCGTAC: 0.108 E-score. ATATATAG: the binding signal is 0.379 E-score. The result for GTATAATA reads 0.413 E-score; that for CGACGACC, -0.148 E-score; that for ACTTATAA, 0.338 E-score. Take TAGGGGGA: the binding signal was -0.143 E-score. The result for CGATAGAC reads 0.063 E-score.

Regarding AATCTAGA, the binding signal worked out at 0.331 E-score.

Turning to CGGAATTC, the binding signal came to 0.0787 E-score. Next, ATTTATAC: 0.348 E-score; GTACTAAC: 0.145 E-score; GGCGGTAC: -0.0765 E-score. The result for AAGCTACC reads 0.362 E-score; that for GAGTTATA, 0.213 E-score; that for ATTTTATC, 0.328 E-score. Turning to AGCCAACC, the binding signal was -0.074 E-score. The result for CAGTTATA reads 0.187 E-score.

For GCTAACTA, the binding signal was 0.324 E-score. The result for GAATAGTA reads 0.325 E-score; that for AAAGTTCG, 0.0847 E-score. Next, CCTAATCA: 0.011 E-score; TAGCAGAA: 0.073 E-score; GATATGGA: 0.0314 E-score.

With CAAATATG, the binding signal was 0.161 E-score.

In the case of ACATATTA, the binding signal turned out to be 0.304 E-score. Take AGCCCGCT: the binding signal turned out to be -0.168 E-score. In the case of ATATGTTA, the binding signal worked out at 0.331 E-score. Regarding AGAGTGCG, the binding signal is -0.139 E-score. The result for AGAGTAGC reads 0.0737 E-score; that for ACATATAA, 0.26 E-score. The result for GGAATCGA reads 0.209 E-score; that for CGATGTCA, -0.131 E-score; that for CGAAAGAC, -0.0876 E-score. Next, CTAAACTC: 0.0554 E-score; CGGTAGAA: 0.411 E-score. Regarding CTATATTA, the binding signal was 0.355 E-score.

For GGTAGCTA, the binding signal is 0.357 E-score. With ATGTATAA, the binding signal is 0.364 E-score. As for TAGACGAA, the binding signal was -0.0468 E-score. Consider CTATTGTA, for which the binding signal came to 0.355 E-score. As for ATTATAGC, the binding signal is 0.189 E-score.

Turning to TATTCCCA, the binding signal is 0.217 E-score. Regarding ACTACGAT, the binding signal is 0.362 E-score. In the case of GGTAGTAC, the binding signal came to 0.268 E-score. Take AAGCGAGT: the binding signal is -0.052 E-score.

With ATATCGTA, the binding signal amounted to 0.263 E-score.

Consider CTATACAA, for which the binding signal came out at 0.3 E-score. The result for AACTGAGC reads 0.0188 E-score; that for TAGTAAAA, 0.37 E-score; that for TAAAAATA, 0.351 E-score. The result for CTGCAGGC reads -0.199 E-score; that for ATCAAAAT, 0.231 E-score; that for AACGGGCT, -0.138 E-score. The result for CTTAATAC reads 0.0879 E-score; that for AATAGTAT, 0.332 E-score.

Regarding CACGTAGA, the binding signal came out at -0.0653 E-score. The result for GATATTAC reads 0.328 E-score; that for GGTAGATA, 0.432 E-score. As for GTAATTAA, the binding signal turned out to be 0.213 E-score. As for GACTTCTA, the binding signal was 0.111 E-score. Take CGCGCTAC: the binding signal is -0.0357 E-score. As to AGTACTAA, the binding signal was 0.277 E-score. Next, TAAAACGA: 0.027 E-score. In the case of CAAAACAA, the binding signal is -0.0275 E-score. The result for GCAATTTA reads 0.257 E-score; that for CGAAACAA, 0.0284 E-score. Next, CCCTAGCG: -0.135 E-score; GCAGGGGA: -0.184 E-score.

With AGGTCACA, the binding signal was -0.186 E-score. Regarding CGATCTAG, the binding signal is 0.26 E-score. Next, AAGTAGAG: 0.0923 E-score; ATACTAGC: 0.288 E-score; AGCGGACG: 0.000189 E-score.
